Among the data in PubChem BioAssay (NCATS) are Potency values, retold here.

Results filed as inconclusive are left out. Entries that show only a call come without a potency. Active and inactive are the calls of the source. Calls follow the shape of the full dose curve.
Potency is read from the fitted curve at half-maximal effect.

A short description of this assay: Cytotoxicity counterscreen for inhibitors of SARS-CoV-2 cell entry (AID 1645845). Also: nearly all actives have a fitted effect of over 50% in size. The note with it: cell viability (SARS-CoV-2 entry assay cells); series mostly up to 57.1 µM. The method, boiled down: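 Counterscreen run in the same HEK293-ACE2 line as the pseudotyped-particle entry assay, without particles. Viability after 48 h at 37 C was read as ATP luminescence, scaled between cell-containing and cell-free wells.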
In general terms: The purpose of a counterscreen is to sort out artefacts and off-target activity.
Regarding `N#C/C(=C1/SC[C@@H](c2ccc(Cl)cc2Cl)S1)n1ccnc1`, the Potency result was “inactive”.
As to `O=C1N(c2ccccc2)c2ccccc2C1(Cc1ccncc1)Cc1ccncc1`, the Potency entry was “inactive”.
With `Nc1c2c(nc3ccccc13)CCCC2`, the Potency result is “inactive”.
In the case of `Oc1cccc(-c2c3nc(c(-c4cccc(O)c4)c4ccc([nH]4)c(-c4cccc(O)c4)c4nc(c(-c5cccc(O)c5)c5ccc2[nH]5)CC4)C=C3)c1` it was “inactive”.
On to `O=C1NCCN1CCN1CCC(c2cn(-c3ccc(F)cc3)c3ccc(Cl)cc23)CC1`, for which the Potency is 28.2 µM (active).
As for `O=C1OC2(c3ccccc31)c1cc(I)c(O)c(I)c1Oc1c2cc(I)c(O)c1I`, the entry is “inactive”; as for `O=C(O)c1ccccc1Nc1cc(Cl)ccc1C(=O)O`, “inactive”; as for `COc1cc(C(=O)OCCCN2CCCN(CCCOC(=O)c3cc(OC)c(OC)c(OC)c3)CC2)cc(OC)c1OC`, “inactive”.
Turning to `CN1CCCCC1CCN1c2ccccc2Sc2ccc(S(C)=O)cc21` (centres undefined), the Potency result is “inactive”.
As for `C/C=C/c1ccc(OC)cc1`, the entry is “inactive”; as for `OC(CCN1CCCCC1)(c1ccccc1)c1ccccc1`, “inactive”; as for `CCN(CC)CCCC(C)Nc1c2ccc(Cl)cc2nc2ccc(OC)cc12` (centres undefined), “inactive”.
As for `CCOC(CN1CCN(CC(C)C(=O)c2ccccc2)CC1)c1ccccc1` (centres undefined), the entry is “inactive”; as for `CCCCN(CCCC)CCC(O)c1cc2c(Cl)cc(Cl)cc2c2cc(C(F)(F)F)ccc12` (centres undefined), “inactive”.
In the case of `C#C[C@]1(OC(C)=O)CC[C@H]2[C@@H]3CCC4=C[C@@H](OC(C)=O)CC[C@@H]4[C@H]3CC[C@@]21C`, the Potency entry is “inactive”.
In the case of `CCCCCCCCCCCCCCCC[n+]1ccccc1` it was 11.2 µM (active); in that of `CCOc1ccc(NC(C)=O)cc1`, “inactive”.
As for `CC1(C)CCC(C)(C)c2cc(NC(=O)c3ccc(C(=O)O)cc3)ccc21`, the entry is “inactive”.
In the case of `Cc1cc2nc3ccc(=[N+](C)C)cc-3sc2cc1N`, the Potency was 22.4 µM (active).
Regarding `O=S(=O)(c1cccc2cnccc12)N1CCCNCC1`, the Potency entry is “inactive”.
Consider `O=C(CCCN1CCN(c2ccccn2)CC1)c1ccc(F)cc1`, for which the Potency entry is “inactive”.
For `CN(Cc1cc(Br)cc(Br)c1N)C1CCCCC1`, the Potency entry is “inactive”.
On to `CN(C)CCOc1ccccc1Cc1ccccc1`, for which the Potency entry is “inactive”.
In the case of `CC(C)C(=O)OCc1cccc(OC(=O)[C@@H]2N3C(=O)[C@@H](NC(=O)Cc4ccccc4)[C@H]3SC2(C)C)c1`, the Potency result is “inactive”.
In the case of `C=CCOc1ccccc1OCC(O)CNC(C)C` (centres undefined), the Potency entry was “inactive”.
For the molecule `Cc1ccc(C(=O)Oc2ccc(C(O)CNC(C)(C)C)cc2OC(=O)c2ccc(C)cc2)cc1` (centres undefined), the Potency entry is “inactive”.
In the case of `CCN(CC)CCOC(=O)C(Cc1cccc2ccccc12)CC1CCCO1` (centres undefined), the Potency entry is “inactive”.
As for `C/C=C(/C(=C/C)c1ccc(O)cc1)c1ccc(O)cc1`, the Potency result was “inactive”.
In the case of `COc1ccc(CCN(C)CCCC(C#N)(c2cc(OC)c(OC)c(OC)c2)C(C)C)cc1OC` (centres undefined) it was “inactive”; in that of `Cn1cc(C(=O)[C@@H]2CCc3nc[nH]c3C2)c2ccccc21`, “inactive”.
Turning to `CC(C)C(=O)Nc1cccc(C2CN3CCSC3=N2)c1` (centres undefined), the Potency entry is “inactive”.
Regarding `CC(=O)c1ccc2c(c1)N(CCCN(C)C)c1ccccc1S2`, the Potency result was “inactive”.
On to `CCN(CC)CC(=O)Nc1c(C)cccc1C(=O)OC`, for which the Potency result was “inactive”.
Turning to `CCCCNc1ccc(C(=O)OCCN(CC)CC)cc1`, the Potency entry is “inactive”.
Turning to `CCCCN(CCCC)CC(O)c1cc(Cl)cc2c1-c1ccc(Cl)cc1/C2=C/c1ccc(Cl)cc1` (centres undefined), the Potency entry was “inactive”.
For the molecule `CCO[C@@H]1O[C@H](C(COCc2ccccc2)OCc2ccccc2)[C@H](OCc2ccccc2)[C@H]1O` (some centres undefined), the Potency result was “inactive”.
In the case of `COC(=O)Nc1nc2ccc(Sc3ccccc3)cc2[nH]1` it was “inactive”; in that of `CN1CCC(OC(c2ccccc2)c2ccccc2)CC1`, “inactive”.
On to `Cc1ccc2nc(N)[nH]c(=O)c2c1Sc1ccncc1`, for which the Potency entry is “inactive”.
